# Calls of active or inactive are those of the source.
# How the values were obtained:
# [1] = small molecules captured by biotinylated probe aFSTL3 – biochemical, small-molecule microarray, fluorescence 635/667, stem cell growth factor project, primary screen (AID 1064); details: higher = more signal;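 note: measures binding of the biotinylated anti-FSTL3 antibody to printed compounds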
# [2] = binders from COS7 lysate, DM2A8 probe, primary screen, torsin A project, cell lysate, small-molecule microarray, fluorescence 635/667 (AID 1065); details: higher = more signal, COS7 lysate expressing mutant human TOR1A
# [3] = small molecules captured by biotinylated probe aFGF2 – biochemical, small-molecule microarray, fluorescence 635/667, stem cell growth factor project, primary screen (AID 1067); details: higher = more signal;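 note: measures binding of biotinylated aFGF2 protein to printed compounds on slides; z-score merges feature fluorescence and signal-to-noise across triplicate slides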
# [4] = small molecules captured by biotinylated probe aFGF10 – biochemical, small-molecule microarray, fluorescence 635/667, stem cell growth factor project, primary screen (AID 1071); details: higher = more signal;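 note: score merges 667 nm spot intensity and signal to noise from triplicate slides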
# [5] = target: Neurogenic locus notch homolog protein 2 (Homo sapiens) (UniProt Q04721); assay: small molecules binding Notch2 protein – biochemical, small-molecule microarray, 635 nm fluorescence, stem cell growth factors, primary screen (AID 1073); details: higher = more signal
# [6] = target: Pro-neuregulin-1, membrane-bound isoform (Homo sapiens) (UniProt Q02297); assay: small molecules binding neuregulin-1 protein – biochemical, small-molecule microarray, fluorescence 635/667, psychiatric disease protein project, primary screen (AID 1075); details: NRG1 binding, 635 nm fluorescence, higher = more signal;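 note: score combines 667 nm spot fluorescence with signal to noise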
# [7] = test system: Neuregulin-1 EGF-like domain; assay: small molecules binding NRG1 EGF domain – biochemical, small-molecule microarray, 635 nm fluorescence, primary screen (AID 1081); details: higher = more signal;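 note: binding of the protein to compounds printed on small-molecule microarray slides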
# [8] = FRG1 expression reporter modulators in myotubes – cell-based, C2C12 myotubes, firefly/Renilla luciferase, luminescence, FRG1 inhibition for FSHD, primary screen (AID 1084); details: FRG1 promoter luciferase, higher = more signal, called active from +8 up or from −8 down
# [9] = small molecules captured by biotinylated probe aFST – biochemical, small-molecule microarray, fluorescence 635/667, stem cell growth factor project, primary screen (AID 1086); details: higher = more signal;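 note: score merges 667 nm fluorescence with signal-to-noise of each printed compound spot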
# [10] = binders of probe aHhip on microarray, primary screen, stem cell growth factor project, biochemical, small-molecule microarray, fluorescence 635/667 (AID 1087); details: higher = more signal;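 note: score merges spot fluorescence at 667nm with spot signal to noise ratio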
# [11] = test system: PRMT1 (protein arginine N-methyltransferase 1); assay: small molecules binding arginine methyltransferase PRMT1 – biochemical, small-molecule microarray, 635 nm fluorescence, primary screen (AID 1088); details: higher = more signal;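 note: binding of Prmt1 protein to compounds spotted on small-molecule microarray slides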
# [12] = growth effects on S. cerevisiae YJM789 – YJM789 clinical isolate, OD600, 24 h, basal, primary screen (AID 1089); details: higher = more signal, called active from +8 up or from −8 down;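 note: growth of clinical yeast isolate S. cerevisiae YJM 789 seeded 1000 cells per well; test concentration not given here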
# [13] = S. pombe growth modifiers, basal conditions – strain 972, OD600, 24 h, no modulator, primary screen (AID 1090);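 note: basal condition with compound alone and no growth modifier present; test concentration not given here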; details: S. pombe 972 growth, higher = more signal, called active from +8 up or from −8 down
# [14] = budding yeast growth modifiers under rapamycin – strain BY4716, OD600, 96 h, primary screen (AID 1091); note: test concentration not given here; details: S. cerevisiae BY4716 + rapamycin, higher = more signal, called active from +8 up or from −8 down
# [15] = target: Torsin-1A-interacting protein 2 (Homo sapiens) (UniProt Q8NFQ8); assay: small molecules binding lysate-expressed LULL1 – cell lysate, human LULL1 lysate, 635/667 nm fluorescence, primary screen (AID 1092); details: small-molecule microarray, hLULL1 lysate binding, 635 nm fluorescence; higher = more signal;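 note: probe is lysate of COS7 cells overexpressing human LULL1; score merges per-feature 667 nm fluorescence with signal-to-noise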
# [16] = optical density change of DRC41 E. coli – strain DRC41, OD650, 24 h, E. coli filamentation project, primary screen (AID 1093);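 note: MC1000 strain lacking acrAB efflux and sulA so SOS filamentation is blocked; test concentration not given here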; details: E. coli DRC41 growth, higher = more signal, called active from +8 up or from −8 down
# [17] = probe aLefty2 binding to arrayed compounds – biochemical, biotinylated probe, 635/667 nm fluorescence, primary screen (AID 1094); details: small-molecule microarray, higher = more signal;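 note: score merges spot fluorescence near 667 nm with spot signal-to-noise ratio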
# [18] = test system: Noggin (protein binding on small-molecule microarray); assay: small molecules binding Noggin protein – biochemical, 635/667 nm fluorescence, primary screen (AID 1095); details: 635 nm fluorescence, higher = more signal;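 note: score merges 667 nm feature fluorescence with signal to noise over triplicate slides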
# [19] = target: Neurogenic locus notch homolog protein 3 (Homo sapiens) (UniProt Q9UM47); assay: small molecules binding NOTCH3 protein – biochemical, 635/667 nm fluorescence, primary screen (AID 1096); details: small-molecule microarray, 635 nm fluorescence, higher = more signal
# [20] = probe aEGFR binding to arrayed compounds – biochemical, biotinylated probe, 635/667 nm fluorescence, primary screen (AID 1097); details: small-molecule microarray, higher = more signal;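 note: probe is a biotinylated anti-EGFR antibody binding compounds printed on slides; score combines fluorescence near 667 nm and signal to noise of each spot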
# Chain of Neurogenic locus notch homolog protein 3 (Homo sapiens) (Q9UM47 whole entry, looked up): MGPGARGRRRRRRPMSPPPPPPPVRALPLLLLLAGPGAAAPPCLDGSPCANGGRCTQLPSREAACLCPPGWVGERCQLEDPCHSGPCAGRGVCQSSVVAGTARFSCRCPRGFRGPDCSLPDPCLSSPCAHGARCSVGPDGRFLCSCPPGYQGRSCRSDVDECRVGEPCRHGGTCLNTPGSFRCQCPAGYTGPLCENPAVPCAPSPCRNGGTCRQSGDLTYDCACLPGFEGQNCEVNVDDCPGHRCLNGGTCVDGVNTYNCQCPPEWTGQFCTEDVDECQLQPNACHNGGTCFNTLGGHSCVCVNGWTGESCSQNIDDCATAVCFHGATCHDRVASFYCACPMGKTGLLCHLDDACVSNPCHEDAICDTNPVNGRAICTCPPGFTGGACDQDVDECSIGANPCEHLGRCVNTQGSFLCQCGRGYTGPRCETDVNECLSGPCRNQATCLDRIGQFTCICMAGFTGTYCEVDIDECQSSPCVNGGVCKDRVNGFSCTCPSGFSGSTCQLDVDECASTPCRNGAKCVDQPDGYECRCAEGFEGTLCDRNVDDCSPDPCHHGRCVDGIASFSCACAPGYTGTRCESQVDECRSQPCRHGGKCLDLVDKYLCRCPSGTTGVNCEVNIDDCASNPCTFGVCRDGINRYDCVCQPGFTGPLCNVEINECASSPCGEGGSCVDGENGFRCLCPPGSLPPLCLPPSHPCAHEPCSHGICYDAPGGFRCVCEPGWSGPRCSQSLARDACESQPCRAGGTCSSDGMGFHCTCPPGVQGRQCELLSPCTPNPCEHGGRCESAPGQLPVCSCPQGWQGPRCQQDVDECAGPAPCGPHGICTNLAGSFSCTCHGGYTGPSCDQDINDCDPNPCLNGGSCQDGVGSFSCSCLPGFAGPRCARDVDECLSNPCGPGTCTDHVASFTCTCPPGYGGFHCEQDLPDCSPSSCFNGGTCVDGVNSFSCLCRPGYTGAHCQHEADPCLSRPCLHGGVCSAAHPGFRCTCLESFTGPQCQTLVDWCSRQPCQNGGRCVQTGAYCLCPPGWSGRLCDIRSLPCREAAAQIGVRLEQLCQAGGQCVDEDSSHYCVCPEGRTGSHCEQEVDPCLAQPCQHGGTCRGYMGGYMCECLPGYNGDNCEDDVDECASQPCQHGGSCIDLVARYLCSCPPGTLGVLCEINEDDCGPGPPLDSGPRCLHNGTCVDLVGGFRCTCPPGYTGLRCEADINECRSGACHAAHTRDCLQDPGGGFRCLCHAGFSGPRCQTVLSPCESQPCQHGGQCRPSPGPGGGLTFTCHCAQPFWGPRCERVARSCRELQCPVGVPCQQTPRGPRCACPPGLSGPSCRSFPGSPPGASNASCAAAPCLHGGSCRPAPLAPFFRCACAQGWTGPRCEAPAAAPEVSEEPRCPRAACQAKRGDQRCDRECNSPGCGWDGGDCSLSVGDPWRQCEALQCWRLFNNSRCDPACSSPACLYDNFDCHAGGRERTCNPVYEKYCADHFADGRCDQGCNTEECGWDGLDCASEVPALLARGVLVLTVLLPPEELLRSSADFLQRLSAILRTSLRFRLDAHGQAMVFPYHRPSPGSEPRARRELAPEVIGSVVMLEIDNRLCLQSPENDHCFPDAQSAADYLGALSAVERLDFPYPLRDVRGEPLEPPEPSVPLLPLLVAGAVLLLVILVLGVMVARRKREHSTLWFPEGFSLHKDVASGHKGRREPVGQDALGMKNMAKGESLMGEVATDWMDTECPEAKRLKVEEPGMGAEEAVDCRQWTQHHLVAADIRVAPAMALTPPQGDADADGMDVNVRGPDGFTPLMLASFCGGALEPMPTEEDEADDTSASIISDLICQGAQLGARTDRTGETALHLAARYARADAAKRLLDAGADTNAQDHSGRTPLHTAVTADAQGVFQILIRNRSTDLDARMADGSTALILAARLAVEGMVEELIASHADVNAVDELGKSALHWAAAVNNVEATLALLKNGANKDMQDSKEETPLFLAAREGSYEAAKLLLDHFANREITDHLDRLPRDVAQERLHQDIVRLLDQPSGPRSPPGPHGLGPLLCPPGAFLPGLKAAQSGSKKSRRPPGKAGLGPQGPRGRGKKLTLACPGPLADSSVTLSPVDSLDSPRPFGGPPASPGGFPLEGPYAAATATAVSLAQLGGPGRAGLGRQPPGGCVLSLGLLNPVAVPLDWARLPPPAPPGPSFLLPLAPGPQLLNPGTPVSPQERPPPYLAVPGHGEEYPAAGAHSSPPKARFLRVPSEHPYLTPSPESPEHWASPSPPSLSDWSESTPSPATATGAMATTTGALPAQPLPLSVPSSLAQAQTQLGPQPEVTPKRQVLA
# Chain of Neurogenic locus notch homolog protein 2 (Homo sapiens) (Q04721 whole entry, looked up, canonical isoform): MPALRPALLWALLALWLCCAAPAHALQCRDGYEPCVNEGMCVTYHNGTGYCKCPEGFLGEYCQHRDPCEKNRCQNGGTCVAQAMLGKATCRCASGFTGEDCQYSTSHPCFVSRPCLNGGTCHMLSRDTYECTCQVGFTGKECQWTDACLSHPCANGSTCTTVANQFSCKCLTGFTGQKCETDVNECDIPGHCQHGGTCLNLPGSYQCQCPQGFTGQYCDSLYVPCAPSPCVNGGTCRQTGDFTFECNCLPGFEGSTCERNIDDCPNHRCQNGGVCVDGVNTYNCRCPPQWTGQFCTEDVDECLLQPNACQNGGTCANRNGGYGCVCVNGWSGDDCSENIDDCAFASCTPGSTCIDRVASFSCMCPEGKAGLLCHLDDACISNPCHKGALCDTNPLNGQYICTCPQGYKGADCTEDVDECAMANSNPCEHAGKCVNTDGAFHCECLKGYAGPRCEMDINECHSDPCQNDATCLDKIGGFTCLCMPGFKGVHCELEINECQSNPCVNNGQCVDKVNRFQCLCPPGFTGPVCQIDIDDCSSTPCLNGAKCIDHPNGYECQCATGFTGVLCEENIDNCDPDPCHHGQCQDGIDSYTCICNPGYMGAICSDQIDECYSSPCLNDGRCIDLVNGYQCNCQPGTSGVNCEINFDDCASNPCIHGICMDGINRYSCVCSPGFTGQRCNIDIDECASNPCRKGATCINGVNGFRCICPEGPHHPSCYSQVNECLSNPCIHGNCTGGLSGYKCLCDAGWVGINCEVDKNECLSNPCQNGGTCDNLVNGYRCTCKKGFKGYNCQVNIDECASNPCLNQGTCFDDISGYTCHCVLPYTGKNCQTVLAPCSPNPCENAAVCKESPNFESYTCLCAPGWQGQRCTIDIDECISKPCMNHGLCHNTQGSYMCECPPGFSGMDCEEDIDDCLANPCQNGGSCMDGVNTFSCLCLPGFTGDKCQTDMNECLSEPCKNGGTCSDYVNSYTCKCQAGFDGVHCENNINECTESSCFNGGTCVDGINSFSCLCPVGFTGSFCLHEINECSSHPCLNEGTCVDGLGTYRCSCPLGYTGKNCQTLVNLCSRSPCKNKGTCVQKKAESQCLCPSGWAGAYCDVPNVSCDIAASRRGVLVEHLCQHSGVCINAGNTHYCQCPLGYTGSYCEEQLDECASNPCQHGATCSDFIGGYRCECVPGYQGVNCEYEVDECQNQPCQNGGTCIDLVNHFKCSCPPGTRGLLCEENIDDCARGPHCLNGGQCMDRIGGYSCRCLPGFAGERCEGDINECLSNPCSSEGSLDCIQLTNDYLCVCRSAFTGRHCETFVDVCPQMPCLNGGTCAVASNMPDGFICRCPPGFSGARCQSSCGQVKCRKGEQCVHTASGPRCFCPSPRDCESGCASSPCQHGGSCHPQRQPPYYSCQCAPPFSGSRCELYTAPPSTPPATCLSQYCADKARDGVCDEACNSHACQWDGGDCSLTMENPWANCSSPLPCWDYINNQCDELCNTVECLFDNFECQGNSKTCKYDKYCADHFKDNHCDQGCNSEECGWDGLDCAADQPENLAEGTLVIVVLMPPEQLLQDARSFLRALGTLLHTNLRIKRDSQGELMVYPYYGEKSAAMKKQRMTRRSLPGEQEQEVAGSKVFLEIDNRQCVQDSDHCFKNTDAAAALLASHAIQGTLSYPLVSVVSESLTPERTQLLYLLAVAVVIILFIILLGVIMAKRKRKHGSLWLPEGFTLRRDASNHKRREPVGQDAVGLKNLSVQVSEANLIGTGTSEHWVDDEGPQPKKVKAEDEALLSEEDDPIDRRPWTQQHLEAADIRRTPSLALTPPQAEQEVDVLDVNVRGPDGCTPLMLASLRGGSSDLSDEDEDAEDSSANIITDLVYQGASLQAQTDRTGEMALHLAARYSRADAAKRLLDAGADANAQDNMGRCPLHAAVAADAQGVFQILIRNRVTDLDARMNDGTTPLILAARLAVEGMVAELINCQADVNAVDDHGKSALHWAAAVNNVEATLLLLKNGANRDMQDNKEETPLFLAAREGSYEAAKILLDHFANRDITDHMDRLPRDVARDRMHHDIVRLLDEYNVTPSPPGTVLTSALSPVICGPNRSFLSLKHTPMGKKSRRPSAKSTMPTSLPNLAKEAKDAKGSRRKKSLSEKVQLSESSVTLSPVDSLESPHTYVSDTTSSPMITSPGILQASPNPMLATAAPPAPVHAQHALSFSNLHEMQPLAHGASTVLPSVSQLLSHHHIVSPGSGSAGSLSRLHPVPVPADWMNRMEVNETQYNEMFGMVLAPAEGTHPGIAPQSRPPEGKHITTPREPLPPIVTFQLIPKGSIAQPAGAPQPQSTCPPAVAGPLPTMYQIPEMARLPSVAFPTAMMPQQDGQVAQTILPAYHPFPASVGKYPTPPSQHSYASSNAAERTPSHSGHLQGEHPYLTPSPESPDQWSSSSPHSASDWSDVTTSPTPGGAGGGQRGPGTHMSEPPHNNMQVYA
Compound,composite z-score [1],composite z-score [2],composite z-score [3],composite z-score [4],composite z-score [5],composite z-score [6],composite z-score [7],z-score [8],composite z-score [9],composite z-score [10],composite z-score [11],z-score [12],z-score [13],z-score [14],composite z-score [15],z-score [16],composite z-score [17],composite z-score [18],composite z-score [19],composite z-score [20]
OCC1CC(c2ccccc2)=NO1 (stereo not given),-0.315,0.239,-0.0242,0.202,-0.244,-0.584,-0.164,0.557 (inactive),0.127,0.235,-1.11,-0.248 (inactive),-0.0256 (inactive),0.368 (inactive),-1.3,0.677 (inactive),-0.119,0.397,-0.473,-0.068
CC(C)C(=C=CC[C@H](O)c1cccc(OCCO)c1)C[C@H](O)c1cc(Cl)cc(Cl)c1O,-0.205,-0.178,-0.116,0.792,-0.022,0.462,0.827,0.209 (inactive),0.53,0.0722,1.03,0.834 (inactive),-1.06 (inactive),-0.129 (inactive),2.37,0.236 (inactive),-0.114,0.665,0.964,-0.0626
CC(CO)N1C(=O)[C@@H]2[C@H]3C(=O)OCC=C[C@H]3OC23C=CCN(CCN2CCOCC2)C(=O)[C@@H]13 (stereo not given in full),-0.979,-0.0708,-0.203,-0.362,-0.256,-0.718,0.284,1.03 (inactive),-0.0558,-0.539,0.658,-0.792 (inactive),-0.968 (inactive),-0.268 (inactive),-0.986,-0.909 (inactive),-0.33,0.169,0.0282,-0.0828
COC(=O)[C@@]1(Cc2ccccc2N=[N+]=[N-])N=C(c2ccc(OCCCO)cc2)O[C@H]1c1ccccc1N=[N+]=[N-],0.663,0.192,0.0131,-0.0009,0.648,0.859,1.27,-0.492 (inactive),0.214,-0.0123,1.54,-1.13 (inactive),-3.84 (inactive),26.2 (active),2.05,1.51 (inactive),0.258,0.717,0.647,-0.0211
COc1ccc(C#Cc2ccc3c(c2)[C@]2(C(=O)N3)[C@H](c3ccc(O)cc3)N3[C@H](c4ccccc4)[C@H](c4ccccc4)OC(=O)[C@H]3[C@@H]2C(=O)O)cc1,-0.789,0.413,-0.161,0.831,0.761,0.555,1.13,-0.471 (inactive),-0.541,-1.08,0.525,1.11 (inactive),-1.18 (inactive),0.0572 (inactive),3.12,1.43 (inactive),-0.383,-0.28,-0.17,-0.0507
O=C1N(Cc2ccccc2)c2ccccc2[C@@H]2OC(c3ccc(OCCCO)cc3)=N[C@]12Cc1ccccc1,0.677,-0.603,0.06,0.569,0.848,-0.329,1.19,-2.82 (inactive),0.191,0.113,1.38,-0.548 (inactive),-1.14 (inactive),4.88 (inactive),2.93,0.8 (inactive),0.0759,0.307,0.804,-0.0391
CCOC(=O)c1ccc(NC(=O)O[C@H]2[C@H](OC(=O)Nc3ccc4c(c3)OCO4)[C@H](OC(=O)Nc3ccc4c(c3)OCO4)[C@@H](OC)O[C@@H]2CO)cc1,0.237,0.807,0.129,1.14,1.59,0.898,1.3,1.08 (inactive),0.792,0.28,1.54,1.21 (inactive),1.57 (inactive),6.12 (inactive),3.1,0.62 (inactive),0.17,1.34,1.06,0.251
CCCCCCCCCCC(O)C1C=CC2C(=O)N(C)C(=O)C2N1Nc1ccc([N+](=O)[O-])cc1[N+](=O)[O-] (stereo not given),-0.222,-0.254,0.0772,0.131,1.55,1.12,0.975,0.262 (inactive),0.839,-0.0994,0.195,0.766 (inactive),0.637 (inactive),1.35 (inactive),3.02,-1.68 (inactive),0.379,-0.894,1.1,0.153
COC(=O)[C@@]1(Cc2ccc(F)cc2)[C@H]2c3cc(C(=O)N(C)C)n(Cc4cc(F)cc5c4OCOC5)c3C[C@H]2CN1C(=O)c1ccccc1,0.149,0.199,-0.0002,0.964,1.56,1.81,1.27,-1.82 (inactive),1.03,-0.319,1.17,-1.23 (inactive),0.446 (inactive),1.78 (inactive),3.32,-0.375 (inactive),0.44,0.378,1.04,0.118
O=C1O[C@H](c2ccccc2)[C@H](c2ccccc2)N2[C@H]1[C@@H](C(=O)Nc1nc3ccccc3s1)[C@]1(C(=O)Nc3ccc(C#CC4(O)CCCCCC4)cc31)[C@H]2c1ccccc1OCCO,-0.411,0.0728,-0.048,1.05,1.23,0.77,1.07,0.435 (inactive),0.492,-0.0994,1.54,1.87 (inactive),1.91 (inactive),3.32 (inactive),3.08,0.149 (inactive),-0.118,0.971,1.06,-0.0564

# From PubChem BioAssay
